This is an account of results in PubChem BioAssay.

Some of the results follow. Calls of active or inactive are those of the source.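 How the source made its calls, unless noted: active means inhibition reaching about 45% at 4 µM in either replicate (limit read from the data); inactive means the rest.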

Sentrin-specific protease 6 (Homo sapiens), sequence (Q9GZR1 628-1112 limits assumed): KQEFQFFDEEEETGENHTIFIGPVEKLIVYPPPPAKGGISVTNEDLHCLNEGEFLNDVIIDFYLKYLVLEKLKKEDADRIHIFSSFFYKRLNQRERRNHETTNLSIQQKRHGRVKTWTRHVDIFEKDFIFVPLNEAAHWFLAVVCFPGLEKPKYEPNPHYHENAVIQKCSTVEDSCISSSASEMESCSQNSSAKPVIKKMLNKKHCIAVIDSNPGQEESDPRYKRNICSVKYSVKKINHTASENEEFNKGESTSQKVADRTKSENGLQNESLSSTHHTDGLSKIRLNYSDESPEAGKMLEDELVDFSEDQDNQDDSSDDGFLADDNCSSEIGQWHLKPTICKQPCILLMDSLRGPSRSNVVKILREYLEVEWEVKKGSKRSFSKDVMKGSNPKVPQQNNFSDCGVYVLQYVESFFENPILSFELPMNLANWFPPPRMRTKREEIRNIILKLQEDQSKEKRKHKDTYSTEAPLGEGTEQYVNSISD

System in the first test: not listed separately
Nature of the test: cytotoxicity in PPC-1 cells, confirmation, cytotoxicity control for TRAIL apoptosis potentiator project, cell-based, ATP content luminescence (AID 1447;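 active means reconfirmed compounds whose average cytotoxicity reaches 50% or more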;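 further: 0% = DMSO-treated cells and 100% = wells holding medium but no cells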). As to conditions: PPC-1 viability, ATPlite luminescence, overnight; at 5 µM; hits give high values. On the technique in general: ATP-based viability assays read luminescence as a measure of living cells.
With `Cc1ccc(-c2cn3cc(C)ccc3n2)cc1`, the cytotoxicity is 85.8% (active). Consider `COc1cccc(/C=C/c2ccc3ccccc3n2)c1OC(C)=O`, for which the cytotoxicity was 74.4% (active). With `Clc1ccc2nc(-c3ccccc3)nc(C(Cl)Cl)c2c1`, the cytotoxicity is 76.5% (active). Still for that read-out and setting: to `O=C(Oc1ccc(-c2nc(-c3ccccn3)no2)cc1)c1ccccc1` belongs 44.9% (inactive). For `COc1cc(SC)ccc1C(=O)Nc1cc(C)ccn1`, the cytotoxicity was 53.4% (active). In the case of `CC(=O)c1sc(NC(=O)c2ccc(C)cc2)nc1C`, the cytotoxicity was 52.3% (active). On to `O=c1oc(/C=C/c2ccccc2)nc2ccccc12`, for which the cytotoxicity is 57.5% (active). As to `COc1cc(SC)ccc1C(=O)Nc1nc(C)cs1`, the cytotoxicity was 95.8% (active). For the molecule `Cn1c(=NC(=O)c2cnccn2)sc2ccccc21`, the cytotoxicity is 50.8% (active).

Regarding `COc1ccc(-c2nc(-c3ccccc3)no2)c(OC)c1`, the cytotoxicity is 69.6% (active).

For the molecule `Cn1c(-c2ccco2)nc2cc3ccccc3cc21`, the cytotoxicity was 89.1% (active).

`O=C(/C=C/c1ccc(Cl)c([N+](=O)[O-])c1)c1ccc(O)cc1`: the cytotoxicity was 4.1% (inactive). Turning to `Cc1ccc(-c2nc3ccccc3[nH]2)cc1N`, the cytotoxicity is 49.3% (inactive). As for `Cc1nc2cc(NC(=O)Nc3cccc(F)c3)ccc2n1C`, the cytotoxicity was 51.2% (active). `Cc1ccc(-c2cc(C(=O)N/N=C/C=C/c3ccco3)c3ccccc3n2)cc1C`: the cytotoxicity was 56.4% (active).

As to `Clc1ccc(-c2cc(-c3ccccn3)on2)c(Cl)c1`, the cytotoxicity is 89.7% (active). Turning to `COc1ccc(C(=O)Nc2ccccc2C(=O)N/N=C/c2ccc(O)c(OC)c2)cc1`, the cytotoxicity was 96.5% (active).

Turning to `O=C(Nc1ccc(NC(=O)c2cccs2)cn1)c1ccco1`, the cytotoxicity is 42.1% (inactive). With `COc1ccc(-c2cn3ccc(C)cc3n2)cc1`, the cytotoxicity is 89.4% (active). Same read-out and setting: to `CCC(C)Cn1c(O)cc2nn(-c3nc4ccccc4s3)c(=O)c-2c1C` (configuration not stated) belongs 53.8% (active).

System in another test: not listed separately
Nature of the test: PMA/ionomycin-induced NF-kB reporter inhibitors, Jurkat retest, confirmation, T-cell NF-kB inhibitor project, cell-based, luminescence, single concentration (AID 435020).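 Further: plate controls were PMA/ionomycin stimulated DMSO wells for no effect and unstimulated DMSO wells for full effect.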 As to conditions: Jurkat NF-kB luciferase, 16 h, at 4 µM, hits give high values.
Regarding `COc1cc2c(cc1OC)CN(C(=O)c1cc(=O)c3ccccc3o1)CC2`, the inhibition was 21.4% (inactive). The same measure, in the same setting: the same measure for `CCCC(=O)Nc1nc2ccc(NC(=O)c3c(F)c(F)c(OC)c(F)c3F)cc2s1`: 40.9% (active); for `COc1ccc(NC(=O)/C(Cl)=C(/Cl)S(=O)Cc2ccc(C)cc2)cn1` (configuration not stated): 100% (active). As to `Cc1c(/C=N\NC(=O)c2cc3ccccc3o2)c2ccccc2n1C`, the inhibition was -0.3% (inactive). The same measure, in the same setting: to `CC(C)c1ccc(NC(=O)NC2CCCCC2)cc1` belongs -175% (inactive); to `Cc1ccc2nc(-c3ccncc3)cc(C(=O)Nc3ccc(OC(F)F)cc3)c2c1`, 28.2% (inactive); to `COc1ccccc1C1C2=C(COC2=O)Nc2cc3c(cc21)OCO3` (configuration not stated), 23.4% (inactive). As for `CCOc1cc(C(=O)N2CCc3cc(OC)c(OC)cc3C2)ccc1OC(F)F`, the inhibition is 57.9% (active). For `N=c1c2c(-c3ccccc3)c(-c3ccccc3)n(Cc3ccccc3)c2ncn1CCCO`, the inhibition was 24.1% (inactive). Regarding `Cc1ccc2nc(-c3ccc(NC(=O)CN(C)S(=O)(=O)c4ccccc4)cc3)sc2c1`, the inhibition is -82.4% (inactive). For the molecule `Cc1nnc(N/N=C/c2ccccn2)[nH]c1=O`, the inhibition was 63.8% (active). `Cc1ccc(O)c(NC(=O)COc2cc(C)ccc2C)c1`: the inhibition is 0.55% (inactive). As to `CCOc1cccc(/C=C/c2ccc3ccccc3n2)c1OC(C)=O`, the inhibition was -131% (inactive). `Cc1cccc(N(C)C(=O)c2cc3c(=O)[nH]c4ccc(C)cc4c3s2)c1`: the inhibition is 16.9% (inactive). The same measure, in the same setting: the same measure for `Cn1nccc1C(=O)NC1CCCc2c1cnn2-c1ccc(F)cc1F` (configuration not stated): 76.3% (active). As to `O=c1cc(-c2ccccc2)[nH]c2cc(F)ccc12`, the inhibition is 46% (inactive). With `COc1ccc(-n2ncc3c(N4CCc5ccccc54)ncnc32)cc1`, the inhibition was -93.4% (inactive). Still for that read-out and setting: to `O=C(CSC(=S)N1CCCCC1)c1c(F)cccc1F` belongs -113% (inactive). For the molecule `Cn1c(-c2ccc(C(F)(F)F)cc2)cc2onc(-c3ccccc3)c2c1=O`, the inhibition is -121% (inactive).

As to `CC(C)Sc1ncnc2c1cnn2-c1ccccc1`, the inhibition was -138% (inactive).

A further test deals with Sentrin-specific protease 8 (Homo sapiens) (UniProt Q96LD8). Nature of the test: SENP8 protease inhibitors, retest, confirmation, biochemical, luminescence, single concentration (AID 488912;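 active means mean inhibition across replicates above about 50%, limit read from the data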). Conditions: Recombinant SENP8, Z-RLRGG-aminoluciferin luminescence, 60 min; at 12.5 µM; hits give high values.
Sentrin-specific protease 8 (Homo sapiens), sequence (Q96LD8 whole entry, looked up): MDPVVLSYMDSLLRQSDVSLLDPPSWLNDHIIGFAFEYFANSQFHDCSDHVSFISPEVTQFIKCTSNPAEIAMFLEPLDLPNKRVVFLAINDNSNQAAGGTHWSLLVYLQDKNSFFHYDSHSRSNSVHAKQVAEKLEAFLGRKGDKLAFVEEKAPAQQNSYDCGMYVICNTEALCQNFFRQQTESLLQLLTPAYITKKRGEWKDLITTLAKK
As to `Cc1ccc(-c2cn3cc(C)ccc3n2)cc1`, the inhibition is 54.3% (active). `O=C(Oc1ccc(-c2nc(-c3ccccn3)no2)cc1)c1ccccc1`: the inhibition was 4.5% (inactive). On the same count and under the same terms, to `COc1cc(SC)ccc1C(=O)Nc1cc(C)ccn1` belongs 39.8% (inactive); to `CC(=O)c1sc(NC(=O)c2ccc(C)cc2)nc1C`, -24.9% (inactive); to `COc1cc(SC)ccc1C(=O)Nc1nc(C)cs1`, 89.6% (active). `COc1ccc(-c2nc(-c3ccccc3)no2)c(OC)c1`: the inhibition was 97.4% (active). For `Cn1c(-c2ccco2)nc2cc3ccccc3cc21`, the inhibition is 3.5% (inactive).

In the case of `Cc1ccc(-c2nc3ccccc3[nH]2)cc1N`, the inhibition was 91.6% (active). With `Clc1ccc(-c2cc(-c3ccccn3)on2)c(Cl)c1`, the inhibition was 94.7% (active). Same read-out and setting: to `COc1ccc(C(=O)Nc2ccccc2C(=O)N/N=C/c2ccc(O)c(OC)c2)cc1` belongs 97.3% (active); to `COc1ccc(-c2cn3ccc(C)cc3n2)cc1`, -5.4% (inactive).

Another test concerns the target Sentrin-specific protease 6 (Homo sapiens) (UniProt Q9GZR1). Nature of the test: SENP6 protease inhibitors, confirmation, biochemical, luminescence, single concentration (AID 488915;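 active means mean inhibition above about 50% in the one-dose retest, limit read from the data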). Conditions: recombinant SENP6, Z-RLRGG-aminoluciferin luminescence; at 12.5 µM; hits give high values.
As for `Cc1ccc(-c2cn3cc(C)ccc3n2)cc1`, the inhibition was 91.7% (active). With `O=C(Oc1ccc(-c2nc(-c3ccccn3)no2)cc1)c1ccccc1`, the inhibition is 23.1% (inactive). For the molecule `COc1cc(SC)ccc1C(=O)Nc1cc(C)ccn1`, the inhibition was 40.9% (inactive). In the case of `CC(=O)c1sc(NC(=O)c2ccc(C)cc2)nc1C`, the inhibition was -17.1% (inactive).

For the molecule `COc1cc(SC)ccc1C(=O)Nc1nc(C)cs1`, the inhibition is 98.7% (active).

Take `COc1ccc(-c2nc(-c3ccccc3)no2)c(OC)c1`: the inhibition is 100% (active). With `Cn1c(-c2ccco2)nc2cc3ccccc3cc21`, the inhibition was 99.6% (active). On the same count and under the same terms, to `Cc1ccc(-c2nc3ccccc3[nH]2)cc1N` belongs 92% (active); to `Clc1ccc(-c2cc(-c3ccccn3)on2)c(Cl)c1`, 95.8% (active); to `COc1ccc(C(=O)Nc2ccccc2C(=O)N/N=C/c2ccc(O)c(OC)c2)cc1`, 98.5% (active). Take `COc1ccc(-c2cn3ccc(C)cc3n2)cc1`: the inhibition was 88.1% (active).

What is called inhibition is the change of the read-out against control, counted positive when it falls.
